Assay results from PubChem BioAssay (NCI).
This is part of a sample that, as a whole, favours compounds with a hit. Of some 83,000 tested, about 20% had one in any assay.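 In brief: 96-well plates, 48 h treatment, single concentration, percent growth endpoint.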 Active and inactive are the calls of the source.

tested on: HCT-116 colon; experiment: NCI-60 one-dose screen, 48 h (100 = growth as untreated, 0 = no growth, -100 = all killed); conditions: 10 µM unless noted
Experimental: Growth inhibition of the HCT-116 human tumor cell line is measured as a screen for anti-cancer activity. Cells are grown in 96 well plates and exposed to the test compound for 48 hours. Compounds are tested at a single concentration, which is 10^-5 M for most compounds. The reported endpoint is percent growth (GI% or GIPRCNT), where numbers from 0 - 100% represent growth inhibition, and numbers from -100% - 0 represent cell death. For example, a value of 40 represents 60% growth inhibition. A value of 0 means no net growth occurred over the course of the experiment. A value of -40 indicates 40% of cells at the beginning of the experiment died by the end of the experiment. A value of -100 means all cells are dead at the end of the experiment.
NCI-60 Human Tumor Cell Lines Screen was performed using the standard one-dose NCI protocol, which is described in more detail at https://dtp.cancer.gov/discovery_development/nci-60/default.htm.
Compounds with GIPRCNT values below 10 were considered active. Activity score was based on GIPRCNT using the following formula: […]
Score is 0 for GIPRCNT values of 100 or above, 50 for GIPRCNT values of 0, and 100 for GIPRCNT values of -100.

| SMILES | growth |
| --- | --- |
| O=C(Nc1cccc(Oc2nnc(Cl)c3ccccc23)c1)Nc1ccc(Cl)c(C(F)(F)F)c1 | -71.6% (active) |
| COCCN(C(=O)c1ccc(F)cc1F)c1c(N)n(Cc2ccccc2)c(=O)[nH]c1=O | 102% (inactive) |
| O=[N+]([O-])c1ccc(C2CC(c3ccccc3)=Nc3ccccc3S2)cc1 (stereo not given) | 36.2% (inactive) |
| COc1ccc(C2=NN(C(=O)c3cc(OC)c(OC)c(OC)c3)C(c3ccc(Cl)cc3)C2)cc1OC (stereo not given) | 10.6% (inactive) |
| CC1SC(c2ccc(OCc3ccccc3)cc2)N(NC(=O)C(O)(c2ccccc2)c2ccccc2)C1=O (stereo not given) | 39.6% (inactive) |
| CCOc1ccccc1-c1cc(-c2cccs2)c(C#N)c(=O)[nH]1 | 92.3% (inactive) |
| C=CCNc1nc(NN2C(=O)c3cccc4cccc(c34)C2=O)nc(-n2cnc3ccccc32)n1 | 79.8% (inactive) |
| O=C(CSc1nnc(-c2ccc(NC(=O)c3cccnc3)cc2)o1)Nc1cccc(Br)c1 | 58.7% (inactive) |
| CC1CC(C(C)(C)C)C(=O)C(C(C)(C)C)C1 (stereo not given) | 108% (inactive) |
| O=C1Nc2ccccc2/C1=C/c1cn(C(=O)c2c(Cl)cccc2Cl)c2ccccc12 | 26.1% (inactive) |
| Cc1occc1-c1n[nH]c(=S)n1N1C(=O)CSC1=S | 105% (inactive) |
| O=C(Nc1ccc(-n2cc(-c3ccncc3)c(-c3ccc(Cl)c(O)c3)n2)cc1)N1CCOCC1 | 94.8% (inactive) |
| COc1ccc2occ(C3=C(c4c[nH]c5ccccc45)C(=O)N(O)C3=O)c2c1 | 90.7% (inactive) |
| N#Cc1c(-c2cccc(Cl)c2)cc(-c2cccc(Cl)c2)[nH]c1=O | 67.1% (inactive) |
| COc1cccc2c1C(=O)c1c(O)c3c(c(O)c1C2=O)CC(O)(/C(C)=N/NC(=O)CCCCC(=O)N/N=C(\C)C1(O)Cc2c(O)c4c(c(O)c2C(OC2CC(N)C(O)C(C)O2)C1)C(=O)c1c(OC)cccc1C4=O)CC3OC1CC(N)C(O)C(C)O1 (stereo not given) | -3.01% [5 µM] (active) |
| COc1cc(C2CC(c3ccc(Nc4ccnc5cc(Cl)ccc45)cc3)=NN2C=O)cc(OC)c1OC (stereo not given) | 13.5% (inactive) |
| O=C(c1ccccc1)N1N=C(c2ccccc2)CC1c1nnc2n(Cc3ccccc3)c(=O)c3c4c(sc3n12)CCCC4 (stereo not given) | 95.1% (inactive) |
| COC(=O)[C@]12CC[C@@H](C)[C@H](C)[C@@H]1C1=CC[C@@H]3[C@@]4(C)C(C=O)=C[C@@](C)(COC(=O)/C=C/c5ccccc5)[C@@H]4[C@H](O)C[C@@]3(C)[C@]1(C)CC2 | -72.5% (active) |
| CC(=O)N1C(=S)NC(=O)C1Cn1c(-c2ccccc2)nc2ccccc21 (stereo not given) | 90.2% (inactive) |
| O=C(NCCc1ccc(O)c(O)c1)C12CC3CC(CC(C3)C1)C2 | 82.6% (inactive) |

| SMILES | growth |
| --- | --- |
| CNC(=O)c1cc(Oc2ccc3nc(Nc4ccc(Cl)c(C(F)(F)F)c4)ccc3c2)ccn1 | 45.1% (inactive) |
| Cc1ccc2[nH]c(=O)c3c(c2c1)OC(N)=C(C#N)C31c2cc(Br)ccc2-c2ccc(Br)cc21 | 67.8% (inactive) |
| Cn1c2c(c3ccc(Cl)c(Cl)c31)C(C#N)C1(CCNCC1)NC2=O (stereo not given) | 13% (inactive) |
| O=C(O)CN1C(=O)CCC1=O | 115% (inactive) |
| N#Cc1c(N2CCNCC2)nc2sc3cc(Cl)c(Cl)cc3n2c1=N | 97.1% (inactive) |
| O=C1/C(=C/c2ccccc2)CCc2nc3ccccc3c(/C=C/c3ccc(Cl)cc3)c21 | 57.7% (inactive) |
| C=C1C(=O)O[C@H]2[C@H]1CC/C(COC(=O)C(=O)c1cn(C)c3ccc(OC)cc13)=C\CC[C@@]1(C)O[C@@H]21 | -95.1% (active) |
| CC1=C([Se]CC(OC(=O)[C@@H](CO)NC(=O)OC(C)(C)C)C(=O)NC(C)(C)C)C(=O)c2ccccc2C1=O (stereo not given in full) | -100% (active) |
| O=c1c2c3c(sc2n2c(-c4cn(-c5ccccc5)nc4-c4ccc(Cl)cc4)nnc2n1Cc1ccccc1)CCCC3 | 92.6% (inactive) |
| COc1ccccc1NC(=O)N/C(N)=N/c1nc2ccccc2s1 | 13.4% (inactive) |
| CC(CN1CCCCC1)C(=O)c1ccccc1 (stereo not given) | 112% (inactive) |
| COc1ccc(C2=Nc3c(N)ncnc3NC(c3ccc4c(c3)OCO4)C2)cc1 (stereo not given) | 74.2% (inactive) |
| Cn1cc(-c2csc(-c3cccc(F)c3)n2)c2cccnc21 | -79.7% [100 µM] (active) |
| O=C(N/N=C/c1ccncc1)c1ccc(C(F)(F)F)nc1Nc1cccc(C(F)(F)F)c1 | 11.1% (inactive) |
| CC(C)(C)c1ccc(/C=C/C(=O)Nc2ccc(O)cc2)cc1 | 68.1% (inactive) |
| CN(C)c1ccc(-c2ccc3[nH]c(=O)nc(-c4ccccc4)c3c2)cn1 | 16.4% (inactive) |
| COc1ccc(-c2c(N)n[nH]c2-c2ccc(Cl)cc2O)cc1OC | 90.1% (inactive) |
| COc1cc(/C=C/C(=O)N2CCN(C(=O)c3cc(OC)c(OC)c(OC)c3)CC2)ccc1OCCCN1C(=O)c2cccc3cccc(c23)C1=O | 81.4% (inactive) |
| COc1ccc2c(c1)O/C(=C\c1cccc(OCC(=O)Nc3nc(C)c(C)s3)c1)C2=O | 66.6% (inactive) |
| N=c1sc(Cc2ccc(Cl)cc2)cn1CC(=O)c1ccc(F)cc1 | 63.7% (inactive) |
